Molecules are shown by their SMILES. Inconclusive results are not listed. Where a call stands in place of a potency, no number is given. Unmarked numbers belong to inactive results. Activity calls are given as the source filed them. The call rests on the fitted dose curve.

The nature of one assay: p53 small molecule agonists, cell-based qHTS assay with human liver microsomes (AID 1963577).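 Further: p53 response element beta-lactamase reporter cells with liver microsomes plus NADPH.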 To be noted: HCT-116 p53RE-bla with human liver microsomes, ratio, 16 h; series mostly up to 66 µM. Summed up: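 HLM-supplemented p53RE-bla reporter assay: 16 h compound exposure at 37 C, microsomes and NADPH each 0.5 mg/mL final, read by fluorescence intensity.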
(In general: qHTS replaces the single test concentration by a dilution series.)
As for `CN(CCCN1c2ccccc2CCc2ccccc21)CC(=O)c1ccc(Cl)cc1`, the Potency result was “inactive”.

In the case of `Oc1ccc(C2(c3ccc(O)cc3)CC3CC2C2CCCC32)cc1` (stereo not given), the Potency result is “inactive”.

In the case of `CC(CO)(CO)CO`, the Potency result was “inactive”.

Consider `CC(C)(C)c1ccc(C(=O)O)cc1`, for which the Potency entry is “inactive”.

For the compound `C/C=C1\[C@H]2C=C(C)C[C@]1(N)c1ccc(=O)[nH]c1C2`, the Potency entry was “inactive”.

Turning to `CCN1/C(=C/C=C/c2sc3ccccc3[n+]2CC)Sc2ccccc21`, the activation was 15.3% [at 13.5 µM].

Regarding `CCCC(=O)OC`, the Potency entry is “inactive”.

On to `C/C=C/C=C/CO`, for which the Potency entry is “inactive”.

On to `OCCOCC#CCOCCO`, for which the Potency entry was “inactive”.

`CN(C)CCCN1c2ccccc2Sc2ccc(Cl)cc21`: the Potency entry was “inactive”.

As to `Cc1ccc(O)c2ncccc12`, the Potency entry is “inactive”.

Consider `CCCCN1C(=O)[C@@H]([C@H](O)C2CCCCC2)NC(=O)C12CCN(Cc1ccc(Oc3ccc(C(=O)O)cc3)cc1)CC2`, for which the Potency result was “inactive”.

On to `O=C(O)Cc1ccc(Cl)cc1Cl`, for which the Potency result is “inactive”.

Consider `CC(=O)OC(C)OC(C)=O`, for which the Potency entry is “inactive”.

`CCN(CC)CCOC(=O)C(c1ccccc1)C1CCCCC1` (stereo not given): the Potency result is “inactive”.

On to `CC1=CC(=C(c2ccc(N)cc2)c2ccc(N)cc2)C=CC1=N`, for which the activation was -13.4% [at 5.99 µM].

Take `CC(=O)OCC(C)OC(C)=O` (stereo not given): the Potency entry was “inactive”.

Regarding `O=[N+]([O-])c1cccc(C(F)(F)F)c1`, the Potency result was “inactive”.

Take `CC1(C)[C@@H](O)CC[C@]2(C)[C@H]3C(=O)C=C4[C@@H]5C[C@@](C)(C(=O)O)CC[C@]5(C)CC[C@@]4(C)[C@]3(C)CC[C@@H]12`: the Potency result is “inactive”.

`O=C(/C=C/c1ccccc1)OCCc1ccccc1`: the Potency result was “inactive”.

On to `CCOC(=O)CC(=O)C(=O)OCC`, for which the Potency entry was “inactive”.

Take `O=C(O)Cc1cc(I)c(Oc2ccc(O)c(I)c2)c(I)c1`: the Potency result is “inactive”.

Regarding `CC(C)C(O)(c1ccc(OC(F)(F)F)cc1)c1cncnc1` (stereo not given), the Potency entry was “inactive”.

Consider `O=Cc1ccc(O)c(O)c1O`, for which the Potency result was “inactive”.

`C=CCCCCCCC=C`: the Potency entry was “inactive”.

With `CC/C=C1/OC(=O)c2ccccc21`, the Potency entry was “inactive”.

As to `Cc1cccc(Nc2ccccc2)c1`, the Potency entry was “inactive”.

`Cc1ccc([N+](=O)[O-])c(N)c1`: the Potency result was “inactive”.

On to `CC(=O)[O][Al]`, for which the Potency entry is “inactive”.

In the case of `c1ccc2c(c1)ccc1c3ccccc3ccc21`, the Potency result was “inactive”.

Consider `O=C1CCc2ccc(OCCCCN3CCN(c4cccc(Cl)c4Cl)CC3)cc2N1`, for which the Potency entry is “inactive”.

Consider `CCc1ccc2c(c1)C(=O)c1ccccc1C2=O`, for which the Potency entry is “inactive”.

Consider `CC(C)(C)c1cc(CO)cc(C(C)(C)C)c1O`, for which the Potency entry is “inactive”.

`CCCCOC(=O)CO`: the Potency result was “inactive”.

In the case of `CCCCCCOC(=O)c1ccccc1`, the Potency result was “inactive”.

Regarding `CC(C)c1ccccc1`, the Potency result was “inactive”.

Consider `CCN(Cc1cccc(S(=O)(=O)O)c1)c1ccc(C(=C2C=CC(=[N+](CC)Cc3cccc(S(=O)(=O)[O-])c3)C=C2)c2ccccc2)cc1`, for which the Potency result is “inactive”.

As for `On1ccccc1=S`, the Potency result is “inactive”.

As to `N#CCCCC(C#N)CCC#N` (stereo not given), the Potency result is “inactive”.

Regarding `O=C(c1ccccc1)C1CCCCC1`, the Potency entry was “inactive”.

The nature of the next assay: p53 small molecule agonists, cell-based qHTS assay with rat liver microsomes (AID 1963578). To be noted: HCT-116 p53RE-bla, beta-lactamase ratio, 16 h; series mostly up to 66 µM. Summed up:
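Quantitative HTS of the Tox21 10K library: p53RE-bla cells, rat liver microsomes plus NADPH at 0.5 mg/mL final each, 16 h at 37 C, beta-lactamase fluorescence detection.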
Turning to `CN(CCCN1c2ccccc2CCc2ccccc21)CC(=O)c1ccc(Cl)cc1`, the Potency entry was “inactive”.

As to `Oc1ccc(C2(c3ccc(O)cc3)CC3CC2C2CCCC32)cc1` (stereo not given), the Potency result was “inactive”.

As to `CC(CO)(CO)CO`, the Potency entry is “inactive”.

Take `CC(C)(C)c1ccc(C(=O)O)cc1`: the Potency entry is “inactive”.

As to `C/C=C1\[C@H]2C=C(C)C[C@]1(N)c1ccc(=O)[nH]c1C2`, the Potency result is “inactive”.

`CCN1/C(=C/C=C/c2sc3ccccc3[n+]2CC)Sc2ccccc21`: the activation was 2.93% [at 13.6 µM].

Consider `CCCC(=O)OC`, for which the Potency result was “inactive”.

Regarding `C/C=C/C=C/CO`, the Potency entry was “inactive”.

For the compound `OCCOCC#CCOCCO`, the Potency result was “inactive”.

Regarding `CN(C)CCCN1c2ccccc2Sc2ccc(Cl)cc21`, the Potency entry is “inactive”.

With `Cc1ccc(O)c2ncccc12`, the Potency result is “inactive”.

For the compound `CCCCN1C(=O)[C@@H]([C@H](O)C2CCCCC2)NC(=O)C12CCN(Cc1ccc(Oc3ccc(C(=O)O)cc3)cc1)CC2`, the Potency entry was “inactive”.

Regarding `O=C(O)Cc1ccc(Cl)cc1Cl`, the Potency entry is “inactive”.

Turning to `CC(=O)OC(C)OC(C)=O`, the Potency entry was “inactive”.

In the case of `CCN(CC)CCOC(=O)C(c1ccccc1)C1CCCCC1` (stereo not given), the Potency entry was “inactive”.

Consider `CC1=CC(=C(c2ccc(N)cc2)c2ccc(N)cc2)C=CC1=N`, for which the activation was -2.26% [at 5.99 µM].

Consider `CC(=O)OCC(C)OC(C)=O` (stereo not given), for which the Potency entry is “inactive”.

For `O=[N+]([O-])c1cccc(C(F)(F)F)c1`, the Potency entry is “inactive”.

Consider `CC1(C)[C@@H](O)CC[C@]2(C)[C@H]3C(=O)C=C4[C@@H]5C[C@@](C)(C(=O)O)CC[C@]5(C)CC[C@@]4(C)[C@]3(C)CC[C@@H]12`, for which the Potency result was “inactive”.

Turning to `O=C(/C=C/c1ccccc1)OCCc1ccccc1`, the Potency result is “inactive”.

Consider `CCOC(=O)CC(=O)C(=O)OCC`, for which the Potency entry was “inactive”.

Regarding `O=C(O)Cc1cc(I)c(Oc2ccc(O)c(I)c2)c(I)c1`, the Potency result was “inactive”.

Consider `CC(C)C(O)(c1ccc(OC(F)(F)F)cc1)c1cncnc1` (stereo not given), for which the Potency result is “inactive”.

On to `O=Cc1ccc(O)c(O)c1O`, for which the Potency result was “inactive”.

In the case of `C=CCCCCCCC=C`, the Potency entry is “inactive”.

On to `CC/C=C1/OC(=O)c2ccccc21`, for which the Potency result was “inactive”.

With `Cc1cccc(Nc2ccccc2)c1`, the Potency result is “inactive”.

In the case of `Cc1ccc([N+](=O)[O-])c(N)c1`, the Potency entry is “inactive”.

For the compound `CC(=O)[O][Al]`, the Potency result is “inactive”.

On to `c1ccc2c(c1)ccc1c3ccccc3ccc21`, for which the Potency entry is “inactive”.

With `O=C1CCc2ccc(OCCCCN3CCN(c4cccc(Cl)c4Cl)CC3)cc2N1`, the Potency result is “inactive”.

Take `CCc1ccc2c(c1)C(=O)c1ccccc1C2=O`: the Potency result was “inactive”.

On to `CC(C)(C)c1cc(CO)cc(C(C)(C)C)c1O`, for which the Potency entry is “inactive”.

Consider `CCCCOC(=O)CO`, for which the Potency result is “inactive”.

Take `CCCCCCOC(=O)c1ccccc1`: the Potency result is “inactive”.

`CC(C)c1ccccc1`: the Potency entry was “inactive”.

With `CCN(Cc1cccc(S(=O)(=O)O)c1)c1ccc(C(=C2C=CC(=[N+](CC)Cc3cccc(S(=O)(=O)[O-])c3)C=C2)c2ccccc2)cc1`, the Potency entry was “inactive”.

Turning to `On1ccccc1=S`, the Potency result was “inactive”.

On to `N#CCCCC(C#N)CCC#N` (stereo not given), for which the Potency entry was “inactive”.

As for `O=C(c1ccccc1)C1CCCCC1`, the Potency result is “inactive”.
